Among all 48,000 compounds or so, about 13,000 (27%) showed an effect of 50% or more. This is one part of the list.
Each compound was assayed on Wolbachia pipientis (assay: Anti-Wolbachia Cell-Based Screen). Details: 5 µM.
Assay type: functional
Set-up: scale not given: in the data most compounds retested in dose-response had high values
For `O=C(CCC1CCCO1)NCc1ccnc(-n2cccn2)c1` (stereo not drawn), the “Percent Effect” value was -9.533%. For `CCc1nsc(N2CCC3(CC2)OCCO3)n1`, the “Percent Effect” value was -6.104%. `O=C1N(C2CCCCC2)C[C@H]2CN(C3CCC3)CCN12` was tested, and the “Percent Effect” value was -8.618%. With `Cc1nc(CN(C)C(=O)CNC(=O)c2ccc(C#N)cc2)cs1` the “Percent Effect” value was 6.778%. `COCCn1cc(NC(=O)N(CCC(N)=O)Cc2ccccc2)cn1` was tested, and the “Percent Effect” value was -7.009%. For `Cc1occc1C(=O)N1CCC2(CCN(C(=O)c3cccnc3)C2)CC1.O=C(O)C(F)(F)F`, the “Percent Effect” value was 124.8%. `CSc1ncc(C(=O)N2C[C@@H](NC(C)=O)[C@H](c3ccc(C)cc3)C2)cn1` was tested, and the “Percent Effect” value was -0.9583%. In the case of `O=C(Nc1ccccc1F)N1CCN(Cc2noc(C3CC3)n2)CC1`, the “Percent Effect” value is reported as 0.2085%. For `Cc1ccc(NCc2cn3c(n2)CN(Cc2ccoc2)CC3)nn1.O=C(O)C(F)(F)F.O=C(O)C(F)(F)F`, the “Percent Effect” value was 8.385%. `CN1C(=O)c2ccc(C(=O)N(Cc3cnn(C)c3)C3CC3)cc2C1=O` was tested, and the “Percent Effect” value was 106.1%. With `CN(Cc1c(F)cccc1Cl)C(=O)c1cnn(CCN2CCCCC2)c1` the “Percent Effect” value was 4.459%. `O=C(NCCc1c[nH]cn1)C1CCCN(Cc2ccco2)C1` (stereo not drawn) was tested, and the “Percent Effect” value was -20.31%. For `Cc1ccnc(C2(C)CCCN2S(=O)(=O)c2cccnc2)n1` (stereo not drawn), the “Percent Effect” value was 132.4%. In the case of `Cc1ccccc1CN1CCN(C(=O)CN2CCOC2=O)CC1`, the “Percent Effect” value is reported as -7.914%. `COc1ccc(CCN2CCCC(n3cncn3)C2)cc1` (stereo not drawn) was tested, and the “Percent Effect” value was -2.484%. For `CC(C)c1noc([C@@H]2Cc3[nH]cnc3CN2C(=O)Nc2ccccc2)n1`, the “Percent Effect” value was 2.136%. In the case of `Cl.c1ccc(CNc2cc(C3CCCNC3)ccn2)nc1` (stereo not drawn), the “Percent Effect” value is reported as 70.58%. In the case of `c1ccc(N2CCc3ncnc(C4CC4)c3CC2)nc1`, the “Percent Effect” value is reported as -3.177%. For `Cc1cccc(C(=O)Nc2cccc3c2C(=O)NC3)n1`, the “Percent Effect” value was -5.114%. For `CCCSCC(=O)N1CCN(c2ccc(OC)cc2)CC1C` (stereo not drawn), the “Percent Effect” value was 15.77%. For `O=C(C1CC=CC1)N1C[C@@H]2[C@@H](C1)OCC(=O)N2Cc1cccnc1`, the “Percent Effect” value was -8.253%. For `Cc1ccc(C)c2c(C)c(C(=O)NCC[S+](C)[O-])[nH]c12` (stereo not drawn), the “Percent Effect” value was 91.32%. `Nc1nc(SCc2ccc3c(c2)OCO3)ns1` was tested, and the “Percent Effect” value was 92.69%. For `CCOc1cc2c(cc1CCC(=O)O)CCC2`, the “Percent Effect” value was -9.267%. With `COCCN1CCC(CNC(=O)C2(C#N)CCCC2)CC1` the “Percent Effect” value was -6.048%. `CC(C)c1ncc2c(n1)CN(Cc1nc(-c3ccccn3)no1)CC2` was tested, and the “Percent Effect” value was 114.4%. For `CN(CC(=O)NC1(C#N)CCCC1)C1CCCN(c2cccnn2)C1` (stereo not drawn), the “Percent Effect” value was 1.351%. For `Cc1cnn(CC2CCCN2C(=O)c2sccc2C#N)c1` (stereo not drawn), the “Percent Effect” value was -6.888%. In the case of `O=C(CC1Cn2ncnc2NC1=O)Nc1cccc(C(F)(F)F)c1` (stereo not drawn), the “Percent Effect” value is reported as 102.6%. In the case of `CC(C)OCCCNC(=O)C1CCC(=O)N(C2CCCC2)C1` (stereo not drawn), the “Percent Effect” value is reported as 25.57%. For `CC(C)(C)c1cn2nc(N3CCCC3Cn3cncn3)sc2n1` (stereo not drawn), the “Percent Effect” value was -4.327%. With `CN1CCOC(C(=O)N2CCCC(C)(C)CC2)C1` (stereo not drawn) the “Percent Effect” value was -5.11%. `CNC(=O)CN(C)C(=O)c1ccc(-c2nc(C)cs2)cc1` was tested, and the “Percent Effect” value was 115.5%. `Cc1ccc(CCc2nc(C3CCOC3)no2)o1` (stereo not drawn) was tested, and the “Percent Effect” value was 90.49%. In the case of `O=C(N1CCOCC1)N1CCc2ncnc(NC3CCC3)c2CC1.O=C(O)C(F)(F)F`, the “Percent Effect” value is reported as 91.29%. With `CN(C)CC1(O)CCN(S(=O)(=O)c2ccc(F)c(F)c2)C1` (stereo not drawn) the “Percent Effect” value was -14.25%. With `O=C(NC1(c2nnn(CCO)n2)CCCC1)c1ccccc1` the “Percent Effect” value was -5.354%. In the case of `COCCn1ccnc1C1CCN(c2cccc(C(=O)O)n2)CC1`, the “Percent Effect” value is reported as -10.3%. In the case of `O=C(C[S+]([O-])Cc1cccc(Cl)c1)NC1CCCC1` (stereo not drawn), the “Percent Effect” value is reported as -4.291%. With `O=C(NCc1cc[nH]n1)N1CCCC(N2CCCC2)C1` (stereo not drawn) the “Percent Effect” value was 111.7%. `CCn1ccnc1CN1CCCC1c1c(C)nn(C)c1OC` (stereo not drawn) was tested, and the “Percent Effect” value was -25.16%. `O=C(c1cccnc1)N1Cc2[nH]nc(COCCO)c2C1` was tested, and the “Percent Effect” value was -11.56%. In the case of `Cc1ccc(CN2CC[C@H]3CO[C@H](CN4CCN(C)CC4)[C@H]3C2)o1.O=C(O)C(F)(F)F.O=C(O)C(F)(F)F.O=C(O)C(F)(F)F`, the “Percent Effect” value is reported as -46.51%. `CCN1C(=O)CC[C@@H]2[C@H]1CCN2S(=O)(=O)c1cccs1` was tested, and the “Percent Effect” value was 2.968%. `Cc1ccc(OCC2CCCN(c3nc(CO)cs3)C2)cc1` (stereo not drawn) was tested, and the “Percent Effect” value was 87.49%. `Cc1ccc(-n2cc(C(=O)N3CCn4c(C)nnc4C3)nn2)cc1` was tested, and the “Percent Effect” value was 111.3%. `CCCc1cc(=O)[nH]c2nnc(SCC(=O)NCc3ccc(C)cc3)n12` was tested, and the “Percent Effect” value was -24%. In the case of `Cn1ccc(C(=O)NC2CCC23CCN(C(=O)C2CCOCC2)CC3)c1` (stereo not drawn), the “Percent Effect” value is reported as -10.05%. For `N#CC1(NC(=O)c2nccc3ccccc23)CCSCC1`, the “Percent Effect” value was -2.14%. In the case of `COCC(=O)Nc1ccc(-c2noc([C@@H]3CCCN3)n2)cn1`, the “Percent Effect” value is reported as 10.12%. For `Cc1cnn(CCCNC(=O)C2CCCCN2Cc2cccnc2)c1` (stereo not drawn), the “Percent Effect” value was 8.943%. With `CC(C)Nc1ncnc2c1CCNCC2` the “Percent Effect” value was -5.966%. In the case of `Cc1nn(C)c(N(C)C)c1CNC1CCc2c(F)cccc21.Cl` (stereo not drawn), the “Percent Effect” value is reported as -3.746%.

— ChEMBL document CHEMBL3988442, “University of Dundee, Small-Polar-MMV Screening Library” (2021)
